Data: PubChem BioAssay AID1569 (National Center for Advancing Translational Sciences (NCATS), 2009)
Inconclusive results are not listed. Active and inactive are the calls of the source. Calls follow the shape of the dose curve; as a rule, active = well fitted inhibition curve with a large enough effect; inconclusive = small, poorly fitted or top-dose-only effect, or effect the other way, or another doubt; inactive = no such curve, though single readings can be large or run the other way.

Assay: Confirmation Concentration-Response Assay for lipid storage modulators; also: nearly all actives have a fitted effect of over 80% in size
Summary of the method: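 Cells at 5,000/well received compound as a titration plus oleic acid (added as 400 uM solution) and were incubated 18–24 h at 24 °C. BODIPY 493/503 lipid signal and CellTracker Red cell count were read by 488-nm laser-scanning cytometry. Activity was normalised to 20 uM Triacsin C.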
Potency is read from the fitted curve at half-maximal effect.

Structure (SMILES) | Potency
CC(=O)Nc1cccc(C(=O)NC2CCCc3c2cnn3-c2ccccc2F)c1 (stereo unspecified) | 14.1 µM (active)
Cc1ccc(C)c(S(=O)(=O)N2CCN(CC(=O)Nc3sccc3C#N)CC2)c1 | 9.96 µM (active)
COc1ccc(CCNC(=O)CSC2=NS(=O)(=O)c3ccccc3N2)cc1OC | inactive
c1ccc(CNc2ncnc3ccccc23)cc1 | 12.5 µM (active)
c1ccc(-c2cnn3c(-c4ccccc4)c(-c4ccccc4)nc3n2)cc1 | 3.15 µM (active)
COc1nc(Nc2nc3ccccc3c(=O)[nH]2)nc2ccc(C)cc12 | 2.17 µM (active)
O=C(Nc1ccc(N2CCOCC2)cc1N1CCOCC1)c1ccc(Br)cc1 | inactive
CC1CCCCN1c1ccc(N)cc1C(N)=O (stereo unspecified) | inactive
O=C(O[C@H]1[C@H](Cc2ccccc2)NS(=O)(=O)[C@H]2C[C@@H]3C=C[C@]12O3)c1ccc([N+](=O)[O-])cc1 | 28.1 µM (active)
CCCCc1c(O)nc(SCC(=O)NCCc2ccc(OC)c(OC)c2)[nH]c1=O | inactive
CCn1c(COc2ccc(Cl)cc2)nnc1SCC(=O)Nc1ccc2c(c1)OCCO2 | 11.2 µM (active)
CCOC(=O)C1CCN(C(=O)C2(NC(=O)NC3CCCCC3)CCCCC2)CC1 | 1.41 µM (active)
COc1ccccc1NC(=O)NC1(C(=O)N2CCC(C)CC2)CCCCC1 | inactive
COc1ccc(NC(=O)NC2(C(=O)N3CCOCC3)CCCCC2)cc1 | inactive
COc1ccc(CCNC(=O)CSc2nnc(CNc3ccc(Cl)cc3)o2)cc1OC | inactive
Cc1ccc(C)c(OCc2cc(C(=O)N3CC[C@@H]4CCCC[C@H]4C3)no2)c1 | 14.1 µM (active)
COc1cccc(-n2nnnc2SCC(=O)NCCc2ccc(OC)c(OC)c2)c1 | inactive
CCOC(=O)C1(Cc2ccc(Cl)cc2)CCN(C(C)Cc2ccc(O)c(OC)c2)CC1 (stereo unspecified) | 11.2 µM (active)
COc1ccccc1Nc1nnc(SCC(=O)Nc2nc(-c3ccc(F)cc3)cs2)s1 | 0.705 µM (active)
O=C(Nc1cccc(S(=O)(=O)N2CCCCC2)c1)c1ccccc1NS(=O)(=O)c1ccc(F)cc1 | 28.1 µM (active)
COc1ccc2c(c1)O[C@@H](c1cccc(C(F)(F)F)c1)[C@H](OC(=O)NCCc1ccc(OC)c(OC)c1)C2=O | 4.99 µM (active)
O=C(NC1CCCc2c1cnn2-c1ccccc1F)c1ccccn1 (stereo unspecified) | 0.0079 µM (active)
CCOc1ccc(CCNC(=O)CSCc2ccc(C)cc2)cc1OCC | inactive

Structure (SMILES) | Potency
O=C(Nc1ccc(S(=O)(=O)N2CCCCC2)cc1)c1ccc(CN2CCc3ccccc3C2)cc1 | 7.91 µM (active)
COc1ccc(CCNC(=O)Cn2cccc2C(=O)c2ccccc2C)cc1OC | inactive
C[C@@H]1NS(=O)(=O)[C@H]2C[C@@H]3C=C[C@]2(O3)[C@H]1OC(=O)c1ccccc1Br | inactive
CCOc1ccc(CCNC(=O)COC(=O)/C=C/c2ccc(OCC#N)c(OC)c2)cc1OCC | 3.15 µM (active)
CC(=O)N1CCN(C(=O)C2(NC(=O)Nc3ccc(C)cc3)CCCCC2)CC1 | inactive
Cc1cc(N2CCCC2=O)cc(C)c1S(=O)(=O)NCCOc1ccc(C(C)(C)C)cc1 | 3.97 µM (active)
COc1ccc(OC)c(CCNC(=O)Cn2sc3nc(C)cc(C)c3c2=O)c1 | 4.99 µM (active)
CN(Cc1cccc(F)c1)C(=O)c1ccc2c(=O)n3c(nc2c1)CCC3 | inactive
COc1ccc2c(c1)c1nnc(SCC(=O)N3C(C)CCCC3C)nc1n2C (stereo unspecified) | 3.53 µM (active)
CCOc1ccc(CCNC(=O)COC(=O)c2cccs2)cc1OCC | 3.15 µM (active)
CCc1ccc(NC(=O)COc2ccc(/C=C(/C#N)c3nc4ccccc4[nH]3)cc2OC)cc1 | 7.05 µM (active)
Nc1c(C(=O)Nc2ccc(S(=O)(=O)N3CCCC3)cc2)sc2nc3ccc(OC(F)(F)F)cc3cc12 | 8.88 µM (active)
CCCCNc1cc(C)nc(NCc2ccccc2)n1 | 7.91 µM (active)
COc1ccc(/C=C/C(=O)NCCc2ccc(OC)c(OC)c2)cc1 | 5.6 µM (active)
CCOc1ccc(CCNC(=O)COC(=O)COc2cc(C)cc(C)c2)cc1OCC | inactive
O=C(Nc1ccc(S(=O)(=O)N2CCCC2)cc1)c1ccc(CN2CCc3ccccc3C2)cc1 | 14.1 µM (active)
CCOc1ccc(CCNC(=O)COC(=O)C2CCN(c3ccc(C(F)(F)F)cn3)CC2)cc1OCC | inactive
COc1ccc(NC(=O)NC2(C(=O)N3CCCC(C)C3)CCCCC2)cc1 (stereo unspecified) | inactive
Cc1ccc(NCc2ccc(O)c3ncccc23)cc1 | inactive
O=C1C(Nc2ccccc2)=C/C(=N/S(=O)(=O)c2cccs2)c2ccccc21 | 7.91 µM (active)
CCOc1ccc(CCNC(=O)COC(=O)c2ccc(S(C)(=O)=O)cc2)cc1OCC | inactive
COc1ccc(CCNC(=O)CC2SC(N)=NC2=O)cc1OC (stereo unspecified) | inactive
O=C(Nc1ccc(Cl)c(Cl)c1)Nc1ccc(Br)cc1F | 8.88 µM (active)

Structure (SMILES) | Potency
Nc1c(C(=O)C2CC2)sc2nc(-c3ccccc3)cc(C(F)(F)F)c12 | 1.58 µM (active)
COc1ccc(CCNC(=O)CSc2nc(O)cc(=O)[nH]2)cc1OC | inactive
Cc1ccc(S(=O)(=O)NCCC2=CCCCC2)cc1C(N)=O | 22.3 µM (active)
O=C(NC1CCCc2c1cnn2-c1ccc(F)cc1F)c1cnccn1 (stereo unspecified) | 0.445 µM (active)
O=C(CCc1ccccn1)NC1CCCc2c1cnn2-c1ccc(F)cc1F (stereo unspecified) | inactive
c1ccc(-c2csc3ncnc(NCC4COc5ccccc5O4)c23)cc1 (stereo unspecified) | 1.99 µM (active)
COc1cc(NC(=O)COc2ccccc2[N+](=O)[O-])ccc1NC(=O)c1cccs1 | 17.7 µM (active)
CCCOc1ccc2oc(=O)c3c(c2c1)CCCN3C(=O)CN1CCN(C(=O)c2ccco2)CC1 | 1.99 µM (active)
COc1ccc(CCNC(=O)c2noc(C(C)C)c2[N+](=O)[O-])cc1OC | inactive
COC(=O)c1ccccc1NC(=O)c1ccc(F)cc1F | 1.41 µM [activator] (active)
COc1ccc(/C=C(/NC(=O)c2cccs2)C(=O)Nc2ccc(C)cc2)cc1OC | 0.25 µM (active)
COc1ccc(N=Nc2nc(-c3ccccc3)c(-c3ccccc3)[nH]2)cc1 | 2.5 µM (active)
COc1ccc(CCNC(=O)CCCOc2cccc(C)c2C)cc1OC | inactive
CCCc1ccc(-c2csc(NC(=O)Cc3cccs3)n2)cc1 | 1.58 µM (active)
CCn1c(Cc2ccc(OC)cc2)nnc1SCC(=O)Nc1cccc(C(=O)OC)c1 | inactive
Nc1cccc(-c2nc3cc(S(=O)(=O)c4ccc5oc(-c6cccc(N)c6)nc5c4)ccc3o2)c1 | 6.28 µM (active)
COc1ccc(N=NC2C(=O)N(c3ccccc3)N=C2C)cc1 (stereo unspecified) | 14.1 µM (active)
CCC(=O)c1ccc(OCC(=O)Nc2ccc(N3CCOCC3)cc2N2CCOCC2)cc1 | inactive
CCOc1ccc(CCNC(=O)COC(=O)/C=C/c2ccc(C)o2)cc1OCC | 0.499 µM (active)
O=C(NC1CCCc2c1cnn2-c1cc(F)cc(F)c1)c1cc[n+]([O-])cc1 (stereo unspecified) | inactive
O=C(NC1CCCc2c1cnn2-c1ccc(F)cc1F)c1ccccn1 (stereo unspecified) | 0.0112 µM (active)
Cn1nc(C(C)(C)C)cc1C(=O)NCc1ccc2c(c1)OCO2 | 2.5 µM (active)
Cc1cc(C)cc(-n2ncc3c2CCCC3NC(=O)c2csnn2)c1 (stereo unspecified) | 0.0112 µM (active)

Structure (SMILES) | Potency
COc1ccc(CCNC(=O)COc2ccc(-c3ccccc3)cc2)cc1OC | inactive
CNC(=O)c1sc2nc(-c3ccc(OC)cc3)cn2c1C | 15.8 µM (active)
COC(c1ccccc1)c1nnc(CCC(=O)NC2C3CC4CC(C3)CC2C4)o1 (stereo unspecified) | 5.6 µM (active)
CCc1cccc2cc3c(N)c(C(=O)Nc4ccc(S(=O)(=O)N5CCCC5)cc4)sc3nc12 | 9.96 µM (active)
CCOc1ccc(CCNC(=O)COC(=O)c2ccc(Cl)nc2)cc1OCC | inactive
O=C(CC(O)(C(F)(F)F)C(F)(F)F)Nc1ccc(Cl)c(Cl)c1 | 9.96 µM (active)
CC(Oc1ccc2oc3ccccc3c2c1)C(=O)NC12CC3CC(CC(C3)C1)C2 (stereo unspecified) | 0.705 µM (active)
CC1CCN(C(=O)C2(NC(=O)Nc3cccc(F)c3)CCCCC2)CC1 | 7.91 µM (active)
Cc1ccc(C(C(=O)NC2CCCCC2)N(Cc2ccco2)C(=O)Cc2c[nH]c3ccccc23)o1 (stereo unspecified) | 4.45 µM (active)
CNC(=O)NC(=O)C(C)OC(=O)c1c2c(nc3ccccc13)/C(=C/c1cccs1)CC2 (stereo unspecified) | 0.141 µM (active)
COc1ccc(CCNC(=O)c2cc3sc(Cl)cc3n2C)cc1OC | inactive
COc1ccc(CCNC(=O)Cn2nnc(-c3ccc(N4CCOCC4)cc3)n2)cc1OC | 0.0445 µM (active)
CCOC(=O)c1cc(CC)sc1NC(=O)C1CC(=O)NN1Cc1ccccc1 (stereo unspecified) | 0.315 µM (active)
COc1ccc(/C=C\C(=O)NCc2ccc3[nH]c(C)cc3c2)cc1OC | 4.45 µM (active)
CCOC(=O)c1cc2c(ccn2C)n1CC(=O)N1C(C)CCCC1C (stereo unspecified) | 11.2 µM (active)
O=S(=O)(c1ccccc1C(F)(F)F)N1CCC(n2cnc3ccccc32)CC1 | 0.996 µM (active)
COC(=O)c1c(-c2c(Cl)cccc2Cl)noc1NC(=O)NN1CCOCC1 | 2.5 µM (active)
CN(CC1CCCO1)S(=O)(=O)c1ccc(C(=O)Nc2ccc(F)cc2)cc1 (stereo unspecified) | inactive
O=C(CSc1nnc2c(n1)[nH]c1ccccc12)Nc1cccc(S(=O)(=O)N2CCOCC2)c1 | 15.8 µM (active)
Cn1cc(CNCc2ccc(OC(F)(F)F)cc2)c(-c2ccc3c(c2)OCCO3)n1 | 6.28 µM (active)
CCOc1ccc(OCC)c(NC(=O)C2CCN(S(=O)(=O)c3c(C)noc3C)CC2)c1 | 0.996 µM (active)
C1=C(CCNc2ncnc3c2[nH]c2ccccc23)CCCC1 | 0.996 µM (active)
